Results from the supplement of paper PMC6555819.

Assays:
Test in all cases: PBM binding z-score (relative to random genomic background probes); higher = stronger binding; sequences stand for … in GC…GCGATTGACAGCGTAGAATGAAGG
[1] = test system: PPARg:RXRa DBDmut IVT, anti-RXR (DBD mutation: RXRa K156A/R161A, NR concentration 270 nM, RXRa partner concentration 90 nM)
Method in brief: (§1)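 The probes on custom Agilent 4×180K protein-binding microarrays were double-stranded, with 34-nt variable regions bearing direct-repeat seeds, single-nucleotide variants, half-site ablations and random human genomic background sequences. Incubation lasted 1 h with ligand-free nuclear receptor dimers in PBS pH 7.4, 2% milk, 0.02% Triton X-100, 1 mM DTT, 0.2 mg/mL BSA and 0.4 mg/ml salmon testes DNA. Antibodies against each partner (one per run) detected bound dimers, and fluorescence scans were regression-normalized. Binding z-scores take the random background probes as reference.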

[2] = test system: PPARg:RXRa IVT, anti-PPARg (NR concentration 270 nM, RXRa partner concentration 90 nM)
Method in brief: as §1

[3] = test system: PPARg DBDmut:RXRa IVT, anti-PPARg (DBD mutation: PPARg1 K132A/R137A, NR concentration 270 nM, RXRa partner concentration 90 nM)
Method in brief: as §1

[4] = test system: PPARg DBDmut IVT, anti-PPARg (DBD mutation: PPARg1 K132A/R137A, NR concentration 270 nM)
Method in brief: as §1

[5] = test system: PPARg homodimer (NR concentration 180 nM)
Method in brief: as §1

[6] = test system: PXR:RXRa (NR concentration 270 nM, RXRa partner concentration 90 nM)
Method in brief: as §1

[7] = test system: PXR homodimer (NR concentration 270 nM)
Method in brief: as §1

[8] = test system: RARa:RXR (NR concentration 270 nM, RXRa partner concentration 90 nM)
Method in brief: as §1

[9] = test system: RARa homodimer (NR concentration 270 nM)
Method in brief: as §1

[10] = test system: RARb:RXRa (NR concentration 270 nM, RXRa partner concentration 90 nM)
Method in brief: as §1

Sequence	PBM binding z-score [1]	PBM binding z-score [2]	PBM binding z-score [3]	PBM binding z-score [4]	PBM binding z-score [5]	PBM binding z-score [6]	PBM binding z-score [7]	PBM binding z-score [8]	PBM binding z-score [9]	PBM binding z-score [10]
ATCTCTAGGTAACCATGTTCAGTGAATGCCGAAC	3.64	2.88	0.786	1.37	0.698	0.218	0.202	0.406	0.844	0.355
CGTCCAAGGTCAGCAGGTAAGTGAAAGCGACGTG	2.46	2.83	0.325	-0.0804	2.47	2.54	-0.0164	3.47	1.22	5
GCTAGGAGGACAAGGTCAGAGCTTTGTCCGTAGA	1.13	1.17	-0.92	-1.52	0.32	1.57	-0.305	1.89	-1.07	3.41
ATCGAAAGGTCTACGAGGTGAGTATACACCGTTT	-0.371	1.17	0.797	0.317	0.182	0.409	0.194	1.17	0.434	1.81
CCTTACGGGTCAACGTTATAGCACGGGTGGTACG	2	3.53	0.108	-0.133	1.79	3.18	-0.188	3.99	0.25	4.13
TCTATTAGTTGATTTGGGCAACCGAAACAGCGGA	2.03	0.616	1.09	1.16	0.506	0.543	0.421	0.432	0.567	0.368
TTACCAATGTGAAAGGTCGTTGATGCACGCCTTG	0.0484	2.32	0.0698	0.235	1.33	2.76	0.663	3.27	0.219	1.74
CGTCCAATGTCAGCAGGTCAGTGAAAGCGACGTG	0.4	0.811	-0.067	-0.189	1.33	0.416	-0.258	1.17	0.0652	2.6
AGAATGATGTTATTAAGATCAGGGAATTGCGGTC	-0.219	0.135	0.648	0.441	0.197	-0.0155	-0.0811	0.136	0.841	-0.333
CCTACTGGGCCAAAAAGGTCATGGATGCCGATAA	3.31	4.16	0.474	-0.298	4.05	4.81	0.732	5.53	1.87	4.27
TCTAGTTGGTCACGGAGCTCACACACGACGGGTA	2.15	2.2	0.346	0.786	0.57	0.334	-0.237	0.366	0.0423	1.5
TCATATAAGTAAATGCTAGGTGAAAGTCCGATCT	3.04	0.569	0.642	0.691	1.1	0.626	0.422	0.789	1.78	0.428
TCTCGGAGGACACGAAGGTCATAGCTTTCCAGAG	1.58	1.77	-0.131	-1.04	1.95	3.8	3.5	3.59	0.346	3.62
CCTTACGGGTAACTGACAGGTTATAGCATTTGGA	1.03	0.095	-0.022	-0.575	0.529	0.109	-0.252	0.585	0.214	0.274
TACACAGGGTCAAAGGCCAGAGTACGAATGTCGA	1.53	4.08	0.992	0.428	1.44	4.11	0.543	5.47	0.487	4.53
CGGACTAGGTCATTGACAGGACAGTGAATAGTAA	7.36	7.62	1.48	0.689	1.1	1.6	0.0677	2.12	0.305	3.53
GCATAAAGGTAATACAAGGTGAAAGTCCGATTGT	0.839	1.67	0.773	0.759	0.757	1.42	-0.0245	1.99	0.262	1.11
TCTTGTAGATCTATAGAGGTTAAGAAAGTGCGCT	1.2	0.683	0.144	0.174	0.213	2.66	-0.0488	1.63	0.178	0.906
TTACCAAGGTGAAGGTCTTTGATCCCTCTGTAGA	1.88	3.26	-0.214	0.0438	0.225	0.389	-0.43	0.847	-0.184	1.65
AGATGTAGGTTATCGGGTCATTCAGTTTGCGCAT	7.36	7.13	2.95	1.82	2.53	4.02	7.55	4.01	1.35	2.73
TTAACAAGGTGAGCTGAGGTCGTTGATCCAACTC	1.96	2.33	-0.0875	0.378	-0.141	4.89	0.519	1.62	-0.64	1.66
CCTCGGCGGACAACAGGAGGTCAGAGCTGCCAGA	-0.701	-0.463	-0.701	-1.7	0.632	1.32	0.232	1.76	0.119	1.96
CCTCGGAGGACAACAAGAGGTCAGAGCTGCCAGA	-0.155	0.669	-1.24	-1.03	1.86	3.04	0.241	3.4	0.861	3.18
TGAATGAGGTTATAAGTTCAGGGAACGTTGCAAA	1.14	1.78	0.562	0.599	1.97	3.24	1.46	3.81	0.0281	2.87
